aSyn 5UTR act: Activators working through SNCA 5'UTR binding (MLPCN) | alpha-synuclein 5'UTR reporter, activators screen | activity score, % (tested at 7.5 µM), hits read low | 7.1% of 300,000 active | AID 1814; in the data active = activity score below about -60%
An asterisk follows results filed as active. These entries were drawn from the full list.

SMILES | aSyn 5UTR act
CCCCn1cnc2c(cnn2-c2ccc(Cl)cc2)c1=O | -108.6*
Cc1ccc(-c2csc(N)n2)s1 | -71.0*
O=C(/C(N=Nc1cccc(C(F)(F)F)c1)=C(/O)c1cccs1)C(F)(F)F | -62.3*
COC(=O)c1ccc(COc2ccccc2/C=N/NS(=O)(=O)c2ccc(C)cc2)cc1 | -69.4*
O=C1/C(=C/c2ccc(O)c(O)c2)SC(=S)N1Nc1ccccc1 | -146.2*
COc1ccc(O)c(/C=N/N2CCCCC2)c1 | -149.8*
CN1/C(=C\C(=O)c2cccc([N+](=O)[O-])c2)Sc2ccccc21 | -83.4*
Cc1cc2nnc(SCC(=O)NCc3ccco3)n2c2ccccc12 | -184.1*
NC(=O)C1CCN(C(=O)c2ccc3nc(N4CCCCC4)sc3c2)CC1 | -102.5*
O=C(CCl)Nc1ccc2c(c1)OCO2 | -89.6*
Cc1cccc(C)c1OCC(O)CN(Cc1ccccc1O)C1CCCCC1 (stereo not drawn) | 61.8
c1ccc(-c2ccc(CN3CCSCC3)cc2)cc1 | -87.9*
COCc1cc(C)nc(SCC(=O)Nc2ccc3c(c2)OCCO3)c1C#N | -85.6*
Cc1ccc(C(=O)Nc2ccc(Nc3ccccc3)cc2)cc1C | -62.2*
Cc1nc(NC(=O)c2cc3ccccc3o2)ccc1Br | -160.2*
c1ccc2c(c1)Nc1cc3ccccc3cc1S2 | -135.0*
Nc1c(-c2ccccc2)cnn1-c1ccc(C(=O)O)cc1 | -130.5*
CC(=O)Nc1ccc(O)c(-c2nc3ccccc3s2)c1 | -326.2*
Cc1ccc(NCCC(=O)c2cccc([N+](=O)[O-])c2)cc1 | -151.3*
O=C(Nc1ccccc1)Nc1ccc(Br)cc1F | -163.1*
CC(C)CCNC(=O)/C=C/c1ccc(Br)cc1 | -64.1*
Cn1c(=O)n(C)c2cc(NC(=O)CCl)ccc21 | -180.0*
O=C(Nc1cccc(-c2nnc(-c3ccccc3)o2)c1)C1CCCCC1 | -105.1*
CCOC(=O)c1ccc(-c2ccc(/C=N/NC(=O)CN(c3ccccc3Cl)S(C)(=O)=O)o2)cc1 | -152.9*
Cc1ccc2c(c1)COc1c3ccc(C(=O)N4CCOCC4)cc3nn1-2 | -112.7*
SMILES | aSyn 5UTR act
Nc1c(C(=O)Nc2ccc3c(c2)OCCO3)nnn1Cc1cccc(Cl)c1 | -152.9*
CCN(CC)CCNc1cc(C)nc2c1C(=O)C(=O)C=C2N1CCCCC1 | 81.4
O=C(OCC(F)(F)F)c1cccc(COc2ccc3ccccc3c2)c1 | 106.6
Cc1ccn(-c2ccc(NC(=O)c3cccs3)cc2)n1 | -63.0*
COc1cc(C(=O)Nc2ccc3c(c2)OCCO3)ccc1OC(C)C | -163.1*
COc1ccc(NC(=O)c2cc([N+](=O)[O-])ccc2O)cc1 | 85.1
CC1CCN(c2nc3ccc(C(=O)NCCCN4CCCCC4)cc3s2)CC1 | -281.6*
COc1ccc(CNc2nc(Cl)c(C#N)s2)cc1 | -94.7*
OCCN=c1cc(-c2ccccc2)oc2ccc(Cl)cc12 | -199.3*
COc1ccc(/C=N/n2c(N)nc(-c3ccccc3)c2-c2ccccc2)cc1 | -62.6*
O=c1cc(NCCc2ccccc2)c2ccccc2o1 | -130.4*
Cc1ccc(CC(=O)Nc2ncc([N+](=O)[O-])s2)cc1 | -136.3*
CCOc1cc(/C=C2\CCC/C(=C\c3cc(Cl)c(O)c(OCC)c3)C2=O)cc(Cl)c1O | -328.8*
O=C(NNC(=O)c1ccc(F)cc1F)c1ccc2c(c1)OCO2 | -90.2*
FC(F)(F)c1ccccc1/C=N/Nc1ccccn1 | -93.5*
Nc1nccc(-c2ccc(-n3cccc3)cc2)n1 | -132.1*
O=C(Nc1ccccn1)c1csc2c1CCCC2 | -162.8*
CC(C)COc1ccc(C(=O)Nc2ccc(NC(=O)c3ccco3)c(Cl)c2)cc1 | -149.5*
Nc1ccccc1N=Nc1ccccc1N | -221.7*
O=C(Cc1cccs1)NCc1cccc(Br)c1 | -111.9*
COc1ccc2cc(C(=O)N3CCC(Cc4ccccc4)CC3)[nH]c2c1 | -76.5*
O=[N+]([O-])c1cc(Cl)cc(/C=N\Nc2ccccn2)c1O | 89.9
O=C(Cc1c[nH]c2ccccc12)Nc1nc2ccccc2[nH]1 | -101.3*
COc1cccc(C(=O)Nc2ccc3nc4n(c(=O)c3c2)CCCC4)c1 | -76.4*
O=C(Nc1ccc(S(=O)(=O)N2CCc3ccccc32)cc1)c1ccc2c(c1)OCO2 | -72.9*
SMILES | aSyn 5UTR act
COc1cc(/C=C2\CC(C(C)(C)C)C/C(=C\c3cc(OC)c(OC)c(OC)c3)C2=O)cc(OC)c1OC (stereo not drawn) | 79.8
O=C(CCSc1ccc(Cl)cc1)N1CCCCCC1 | -133.0*
CN(C)c1ccc(/C=N/N=C/c2ccccc2O)cc1 | -171.1*
Cn1nnnc1Sc1ncnc2scc(-c3ccc(F)cc3)c12 | -88.9*
Cc1[nH]c2ccccc2c1/C=N/Nc1ccccn1 | -100.5*
NC(=O)c1ccccc1NC(=O)COc1ccc(Cl)cc1 | -100.9*
O=C(NCc1cccs1)Nc1cccc(Cl)c1 | -120.0*
O=C(O)c1cccc(CSc2nnc(-c3ccc(Cl)cc3)o2)c1 | 54.8
Cc1ccnc(NC(=O)c2ccc(Cl)s2)c1 | -104.5*
CCN(CC)c1ccc(C(=O)Nn2cnc3ccccc3c2=O)cc1 | -92.4*
Cc1ccc(Cn2ccc(NC(=O)c3noc4c3CCCC4)n2)cc1 | -110.7*
Cc1ccc(/C=C/C(=O)Nc2nccs2)o1 | -156.8*
CC1CCC(NC(=O)N(CCCl)N=O)CC1 (stereo not drawn) | -137.7*
COc1cc(CNc2ccc(CNc3ncn[nH]3)cc2)ccc1OCc1ccccc1 | -116.7*
O=C(CC12CC3CC(CC(C3)C1)C2)NC(=S)NCc1ccccc1 | 52.3
Cc1ccc(C(=O)NC(=S)Nc2ccc3c(c2)OCCO3)c(C)c1 | -136.6*
O=C(CNC(=O)c1ccccc1Cl)OCC(=O)N1CCc2ccccc21 | -117.0*
COc1ccc(C(=O)Nc2nnc(Cc3ccc(OC)c(OC)c3)s2)c(OC)c1 | -82.4*
O=C(NCCC1=CCCCC1)c1coc(=O)c(Br)c1 | -65.4*
Cn1c2ccccc2c2ncn(CCC3=CCCCC3)c(=O)c21 | -157.9*
CC(=O)c1cccc(NC(=S)NC(=O)c2cncc(Br)c2)c1 | -108.9*
c1ccc2c(-c3csc(-c4ccncc4)n3)c[nH]c2c1 | -141.3*
O=C(Nc1ccc2c(c1)OCCO2)NC12CC3CC(CC(C3)C1)C2 | -194.9*
Cc1nc(C(C)NC(=O)c2cc(COc3ccc(C)c(C)c3)on2)c(C)s1 (stereo not drawn) | -82.2*
COc1ccc(C(C)NCCC(c2ccc(OC(C)C)cc2)c2ccccc2OC)cc1 (stereo not drawn) | 93.3
SMILES | aSyn 5UTR act
Cc1ccccc1OCc1nc2c3cnn(C)c3ncn2n1 | -151.6*
CC1(C)C=Cc2cc3ccc(=O)oc3cc2O1 | -110.8*
O=C(N/N=C\c1ccc2c(c1)OCO2)c1ccco1 | -102.5*
N#Cc1cnc2sc3ccccc3n2c1=N | -68.0*
Cc1cc(-c2ccccc2)nc(N/N=C/c2ccccc2)n1 | -110.2*
O=C(Nc1nc2ccc(F)cc2s1)C1CCCO1 (stereo not drawn) | -145.2*
CSc1cccc(NC(=O)Nc2ccc(Cl)cc2)c1 | -96.5*
Oc1ccc(-c2nnc(-c3ccc(O)cc3)nn2)cc1 | -109.2*
CN(C)c1cccc(C(=O)Nc2ccc3nc4n(c(=O)c3c2)CCCCC4)c1 | -81.4*
CCN(CC)C(=O)c1ccc(COc2ccccc2Cl)cc1 | -112.0*
O=C(Cn1nnc2ccccc21)c1ccc(Br)cc1 | -82.2*
Cc1cc(O)ccc1N/C=C/c1onc(C)c1[N+](=O)[O-] | -109.6*
Cc1cc(OCc2cc(C(=O)NC(C)c3c(C)nn(C)c3C)no2)cc(C)c1Cl (stereo not drawn) | -114.4*
Cc1cccc(/C=N/NC(=O)c2c(-c3ccccc3)noc2C)c1O | 62.3
COc1cc(/C=C2\CCC/C(=C\c3ccc(O)c(OC)c3)C2=O)ccc1O | -394.0*
Cc1onc(-c2ccccc2)c1C(=O)O/N=C(\N)c1ccc([N+](=O)[O-])o1 | -136.0*
